This is an account of results in PubChem BioAssay (NCATS).

One assay relates to KB-3-1. Kind of assay: Cytotoxic Profiling of Annotated Libraries Using Quantitative High-Throughput Screening (AID 1296008). Further: nearly all actives have a fitted effect of over 60% in size. The conditions noted are these: Five cell lines viability, CellTiter-Glo ATP luminescence, 48-72 h; max response: hits give low values. The procedure, abridged: (§1)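 Cytotoxicity was measured as CellTiter-Glo ATP luminescence, read after 10 min at room temperature. Compound treatment of the cells lasted 48 or 72 hr at 37 degrees Celsius in a qHTS format.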

A further assay has as its system MCC-13. Kind of assay: qHTS assay to identify novel small-molecules to repurpose for Merkel cell carcinoma treatment (AID 1296009). Further: nearly all actives have a fitted effect of over 60% in size. The conditions noted are these: MCC and control cell lines, CellTiter-Glo viability, 72 h; series mostly up to 46 µM. The procedure, abridged: (§2)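 72 hr, 37 degree celsius; NPC 8-pt / MIPE 11-pt dose response; compound pinned in DMSO; CellTiter-Glo, 10 min RT, luminescence; normalized to no-cell and DMSO controls.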
A general note: Quantitative high-throughput screening tests each substance at several concentrations.

Another assay relates to MCC-26. The assay is described as above. The conditions noted are these: MCC and control cell lines, CellTiter-Glo viability, 72 h; series mostly up to 46 µM. The gist of the method:
as §2
Background: Cellular ATP, detected with luciferase, serves as a proxy for viable cell number.

A further assay concerns UISO. The assay is described as above. As to conditions: MCC and control cell lines, CellTiter-Glo viability, 72 h; series mostly up to 46 µM. The procedure, abridged:
as §2

The next assay deals with C33A. Kind of assay: Primary qHTS to identify gynecologic anti-cancer compounds using libraries of approved drugs and bioactive compounds (AID 1345084). Further: nearly all actives have a fitted effect of over 55% in size. The conditions noted are these: Gynecologic cancer cell panel viability, ATPlite luminescence, 48 h; series mostly up to 57.5 µM. The gist of the method:
(§3)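 Five-concentration response, 48 h; readout is ATP-driven luciferase luminescence.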

The next assay has as its system CASKI. The description is as above. As to conditions: Gynecologic cancer cell panel viability, ATPlite luminescence, 48 h; series mostly up to 57.5 µM. The gist of the method:
as §3

A further assay deals with HeLa. Described as above. As to conditions: Gynecologic cancer cell panel viability, ATPlite luminescence, 48 h; series mostly up to 57.5 µM. The procedure, abridged: as §3
The next assay concerns JEG-3. The assay is described as above. As to conditions: Gynecologic cancer cell panel viability, ATPlite luminescence, 48 h; series mostly up to 57.5 µM. The procedure, abridged: as §3
Another assay concerns OV90. The assay is described as above. The conditions noted are these: Gynecologic cancer cell panel viability, ATPlite luminescence, 48 h; series mostly up to 57.5 µM. The procedure, abridged:
as §3

A further assay concerns NIH3T3. Kind of assay: Cytotoxic Profiling of Annotated Libraries Using Quantitative High-Throughput Screening (AID 1296008). Further: nearly all actives have a fitted effect of over 60% in size. As to conditions: Five cell lines viability, CellTiter-Glo ATP luminescence, 48-72 h; max response: hits give low values. The procedure, abridged:
as §1

In the next assay the test system is MKL-1. Kind of assay: qHTS assay to identify novel small-molecules to repurpose for Merkel cell carcinoma treatment (AID 1296009). Further: nearly all actives have a fitted effect of over 60% in size. The conditions noted are these: MCC and control cell lines, CellTiter-Glo viability, 72 h; series mostly up to 46 µM. The gist of the method:
as §2

In a further assay the test system is CAOV3. Kind of assay: Primary qHTS to identify gynecologic anti-cancer compounds using libraries of approved drugs and bioactive compounds (AID 1345084). Further: nearly all actives have a fitted effect of over 55% in size. As to conditions: Gynecologic cancer cell panel viability, ATPlite luminescence, 48 h; series mostly up to 57.5 µM. The gist of the method:
as §3

The subject of the next assay is Es-2. The assay is described as above. The conditions noted are these: Gynecologic cancer cell panel viability, ATPlite luminescence, 48 h; series mostly up to 57.5 µM. The procedure, abridged: as §3
For another assay, the system named is Hek293T. The assay is described as above. The conditions noted are these: Gynecologic cancer cell panel viability, ATPlite luminescence, 48 h, control line for the selectivity index; series mostly up to 57.5 µM. The gist of the method:
as §3

The next assay concerns MKL-2. Kind of assay: qHTS assay to identify novel small-molecules to repurpose for Merkel cell carcinoma treatment (AID 1296009). Further: nearly all actives have a fitted effect of over 60% in size. As to conditions: MCC and control cell lines, CellTiter-Glo viability, 72 h; series mostly up to 46 µM. The gist of the method: as §2
A further assay has as its system WaGa. The description is as above. The conditions noted are these: MCC and control cell lines, CellTiter-Glo viability, 72 h; series mostly up to 46 µM. The procedure, abridged:
as §2

Each structure is given as a SMILES string. Values joined by “and” are separate entries in the source; they are usually repeats but may differ in a detail not shown here. Equal values may be shown once. Inconclusive results are not listed. A number with no mark means an inactive call. Active and inactive are the calls of the source. The call rests on the fitted dose curve; in most records, active means well fitted curve in the direction sought with a large enough effect; inconclusive means small, poorly fitted or top-dose-only effect, or another doubt; inactive means no such curve, though single readings can be large; an effect the other way counts as inactive or inconclusive.
On the % scale 0 is the no-effect control and ±100 the full control effect; potency means the concentration at half of the fitted maximal effect.

Consider `CC(=O)Nc1sc2c(c1-c1nc3ccccc3s1)CNC2`, for which the figures for the Potency in the assay on KB-3-1 and with UISO were 23.5 µM (active) and 8.33 µM (active), respectively. The Potency entry with MCC-13, in the assay with MCC-26, in the assay with C33A, in the assay on CASKI, with HeLa and in the assay on JEG-3 was “inactive” in each case. The Potency result in the assay with OV90 was “inactive”.
On to `CC1(C)OC2=C(C(=O)c3ccccc3C2=O)[C@H](NCc2ccccc2)[C@H]1O`, for which the Potency in the assay on KB-3-1 is 9.35 µM (active); in the assay on NIH3T3, 11.8 µM (active); in the assay with MCC-13 it was 10.5 µM (active); with MKL-1, 3.32 µM (active).
On to `Cc1cn(-c2cc(NC(=O)c3ccc(C)c(Nc4nccc(-c5cccnc5)n4)c3)cc(C(F)(F)F)c2)cn1`, for which the Potency result with C33A, in the assay on CAOV3, in the assay with CASKI, with Es-2, in the assay on HeLa and in the assay with Hek293T was “inactive” in each case. In addition, the Potency result with JEG-3 and in the assay on OV90 was “inactive” each time.
Consider `Fc1cc(-c2cccc3ncc(-c4cnn(C5CCNCC5)c4)nc23)cc(F)c1CN1CCOCC1`, for which the Potency in the assay on CAOV3 is 31.6 µM (active). For the same molecule, the Potency result in the assay on HeLa and with Hek293T was “inactive” throughout.
In the case of `CC1(C)CCC(c2ccc(Cl)cc2)=C(CN2CCN(c3ccc(C(=O)NS(=O)(=O)c4ccc(N[C@H](CCN5CCOCC5)CSc5ccccc5)c(S(=O)(=O)C(F)(F)F)c4)cc3)CC2)C1`, the max response in the assay with KB-3-1 is -2.09%. The Potency entry with MCC-13, in the assay with MCC-26, in the assay on UISO and with Es-2 was “inactive” in each case. For the same molecule, the Potency in the assay with MKL-1 is 0.418 µM (active); in the assay with MKL-2 it was 0.264 µM (active); with WaGa, 0.118 µM (active); with CASKI, 14.1 µM (active).
For the molecule `Cc1cc(Nc2cc(NC(=O)c3c(Cl)cccc3Cl)ccn2)nc(N)n1`, the Potency was 0.418 µM (active) in the assay on KB-3-1; 3.72 µM (active) with NIH3T3; 26.4 µM (active) in the assay on MCC-26; 1.18 µM (active) in the assay with UISO; 2.35 µM (active) in the assay on WaGa.
Take `Cc1cc(C(=O)N2CCN(c3cccc(Cl)c3)CC2)n(-c2ccccc2)n1`: the Potency was 833 nM (active) and 1.64 µM (active) with KB-3-1; 1.66 µM (active) with UISO; 11.2 µM (active) in the assay on Es-2; 8.91 µM (active) in the assay on HeLa. Moreover, the Potency result in the assay with CAOV3 and in the assay on OV90 was “inactive” in each case.
For `COc1cc(C(=O)NS(=O)(=O)c2ccccc2C)ccc1Cc1cn(C)c2ccc(NC(=O)OC3CCCC3)cc12`, the max response with KB-3-1 is -2.66%. For the same molecule, the Potency result in the assay with MKL-1, in the assay with WaGa, in the assay on C33A, with CAOV3, in the assay on CASKI and with Es-2 was “inactive” in each case. For the same molecule, the Potency entry in the assay on HeLa, with Hek293T, in the assay on JEG-3 and in the assay with OV90 was “inactive” in each case. The Potency in the assay with UISO is 20.9 µM (active).
With `O=C(Nc1nc2cccc(-c3ccc(CN4CCS(=O)(=O)CC4)cc3)n2n1)C1CC1`, in the assay on KB-3-1, the Potency was 8.33 µM (active). Moreover, in the assay on NIH3T3, the max response is -23.2%. In addition, the Potency entry in the assay on MCC-13 and with OV90 was “inactive” throughout.
With `CC(C)c1ccccc1Cc1cc(C(=O)Nc2ccc(S(=O)(=O)c3ccccc3C(C)(C)C)cc2)c(O)c(O)c1O`, the figures for the Potency with KB-3-1 and in the assay on MKL-1 were 8.33 µM (active) and 26.4 µM (active), respectively. Besides, the Potency result with MCC-26 and in the assay on MKL-2 was “inactive” each time.
As to `C[C@@H](Oc1cc(-n2cnc3ccc(CN4CCN(C)CC4)cc32)sc1C(N)=O)c1ccccc1C(F)(F)F`, the Potency is 0.0118 µM (active) in the assay on KB-3-1, 0.662 µM (active) in the assay with NIH3T3 and 0.0296 µM (active) with MKL-1.
`COC(=O)c1ccc2c(C(=Nc3ccc(N(C)C(=O)CN4CCN(C)CC4)cc3)c3ccccc3)c(O)[nH]c2c1`: the Potency result in the assay with C33A, in the assay on CASKI, in the assay with Es-2, with Hek293T and in the assay with JEG-3 was “inactive” each time.
`COc1cc(C(=O)N2CCC(N3CCN(C)CC3)CC2)ccc1Nc1ncc2c(n1)N(C)c1ccccc1C(=O)N2C`: the Potency was 14.8 µM (active) and 16.4 µM (active) in the assay on KB-3-1; 13 µM (active) in the assay on NIH3T3; 2.35 µM (active) with MKL-2; 16.6 µM (active) in the assay with WaGa. The Potency result in the assay on MCC-13, in the assay on C33A, with Es-2, in the assay on Hek293T, in the assay with JEG-3 and with OV90 was “inactive” in each case.
Regarding `CCN(CC)CCNC(=O)c1ccc2nc(-c3ccccc3)c(-c3ccc(CN4CCC(n5c(=O)[nH]c6ccccc65)CC4)cc3)nc2c1`, the Potency in the assay on NIH3T3 was 10.5 µM (active); in the assay with MCC-13 it was 8.33 µM (active); with MKL-1, 1.32 µM (active); in the assay on MKL-2, 1.18 µM (active); with UISO it was 16.6 µM (active); in the assay on WaGa, 7.43 µM (active). Further, the Potency entry in the assay with CASKI, with Es-2 and in the assay on HeLa was “inactive” throughout.
Regarding `COc1cc2c(NC3CCN(C(C)C)CC3)nc(C3CCCCC3)nc2cc1OCCCN1CCCC1`, the Potency result with MCC-13 was “inactive”. In addition, the Potency is 6.62 µM (active) in the assay on MKL-2; 28.2 µM (active) in the assay with C33A; 6.31 µM (active) in the assay on CAOV3; 20 µM (active) in the assay on CASKI; 10 µM (active) in the assay with JEG-3; 11.2 µM (active) in the assay on OV90.
